# HT1080 IDH1KD tx: kills HT-1080 cells with IDH1 knockdown. HT-1080 IDH1 knockdown viability, ATP luminescence, 48 h. Potency, µM (series often up to 46.1 µM), inactives show at the highest dose activity, negative = toxicity, hits mostly cytotoxic. hit rate 2% among 360,000. AID 686971;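 note: 0% = DMSO wells and -100% = cell-free medium wells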
#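 % activity derives from luminescence (CellTiter-Glo), normalised to DMSO and no-cell wells. HT-1080-IDH1KD cells, 750/well, had 48 h compound exposure at 37 °C.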
# KB-3-1 cytotox: KB-3-1 parental cell cytotoxicity. KB-3-1 viability, CellTiter-Glo ATP luminescence, 72 h. Potency, µM (top dose mostly 46.1 µM), usual class: cytotoxic. hit rate 1.4% among 400,000. AID 1347075; note: % is set by controls: 0 for no effect and ±100 for the full control effect; nearly all actives have a fitted effect of over 60% in size
#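 KB-3-1 parental drug-naive adenocarcinoma cells in DMEM/10% FBS, incubated 72 h at 37 C with pin-transferred compounds across a concentration series. Viability by CellTiter-Glo luminescence; concentration-response curves fitted after normalization.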
# SW480 rereplic: inducers of DNA re-replication in SW480 colon cancer cells; SW480 DNA re-replication, Hoechst DNA content imaging, 48 h; Potency, µM (highest dose often 46.1 µM), for the others: at the highest dose re-replication activation, actives largely listed as activators; hit rate 1.8% among 340,000; AID 624297; note: % of control where 0% means no effect; nearly all actives have a fitted effect of over 55% in size
#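 SW480 cells exposed to compounds for 48 hr at 37 C, 5% CO2, then Hoechst-stained 40 min. Nuclear DNA content imaged by fluorescence scanning (405 nm excitation, 500-530 nm emission); re-replication scored as increased high-intensity nuclei.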
# KB-V1 cytotox: KB-V1 MDR subline cytotoxicity; AID 1347076; KB-V1 MDR cells viability, CellTiter-Glo, 72 h; hit rate 3.4% among 400,000; Potency, µM (series often up to 46.1 µM), usual class: cytotoxic; note: % is set by controls: 0 for no effect and ±100 for the full control effect; nearly all actives have a fitted effect of over 60% in size
#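 Following 72 h at 37 degrees C with compound, KB-V1 cell viability was read by CellTiter-Glo luminescence, medium being phenol-red-free DMEM plus 10% FBS; concentration-response parameters came from normalized, curve-fitted qHTS data.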
# HT1080NT lethal: kills 2HG-producing HT-1080-NT fibrosarcoma cells. HT-1080-NT fibrosarcoma viability, CellTiter-Glo ATP luminescence, 48 h. Potency, µM (titrated, usually from 46.1 µM), without a hit: at the top dose activity, negative = less viability, most hits filed as cytotoxic. hit rate 1.6% among 360,000. AID 686970;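 note: NT is the 2HG producing partner of a matched IDH1 knockdown line; 0% = DMSO-treated cells and -100% = media-only wells without cells; nearly all actives have a fitted effect of over 55% in size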
#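 Compounds were tested in concentration-response format on HT-1080-NT cells for 48 hours at 37 degrees C. Cell viability came from CellTiter-Glo luminescence; curves were classified by r2, response magnitude and activity.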
# MCF10A rereplic: induces DNA re-replication in MCF 10a normal breast cells; MCF 10A DNA re-replication, Hoechst nuclear intensity, 48 h; Potency, µM (highest dose often 46.1 µM), inactives show top-dose activity, positive = re-replication, actives largely listed as activators; hit rate 2.9% among 350,000; AID 624296; note: % of control where 0% means no effect; nearly all actives have a fitted effect of over 50% in size
# An asterisk follows results filed as active; i = inactive; ? = inconclusive; nt = no result given; [ ] = another dose, or the depositor's remark. Compounds with a hit are over-represented: about 7.9% of the library has one in this group of screens. Calls come from the whole dose curve; as a rule, active = well fitted curve in the direction sought with a large enough effect; inconclusive = small, poorly fitted or top-dose-only effect, or another doubt; inactive = no such curve, though single readings can be large; an effect the other way counts as inactive or inconclusive. Potency is the fitted concentration of half-maximal effect.
SMILES,HT1080 IDH1KD tx,KB-3-1 cytotox,SW480 rereplic,KB-V1 cytotox,HT1080NT lethal,MCF10A rereplic
CC(=O)c1cc(-c2ccccc2)n(CC(=O)Nc2ccc(C)c(C)c2)c1C,-30%,i,4%,i,?,23µM*
S=C(Nc1cc(Cl)cc(Cl)c1)NC1CCN(Cc2ccccc2)CC1,?,?,?,?,16µM*,?
CCCC(=O)NC(=S)Nc1ccc(S(=O)(=O)Nc2ccc(OCC)cc2)cc1,23µM*,i,5%,?,4.6µM*,?
O=[N+]([O-])c1ccc(NC(=S)N/C(=N/CS(=O)(=O)c2ccccc2)c2ccccc2)cc1,-10%,i,-2%,?,0%,0%
CCCCCCCCCC[n+]1ccc(/C=C/c2c(C)[nH]c3ccccc23)cc1,nt,1.3µM*,nt,?,nt,nt
Cc1cccn2c(=O)c3cc(C(=O)NCc4ccccc4Cl)sc3nc12,nt,i,nt,i,nt,nt
O=S(=O)(c1ccc(-c2cnc(C3CC3)o2)cc1)N1CCN(c2cccc(Cl)c2)CC1,nt,i,nt,?,nt,nt
C=C1[C@@H](O)CN(Cc2ccc(OC)cc2)S1(=O)=O,nt,?,nt,i,nt,nt
COc1cccc(OCc2nc3ncc(Br)cc3[nH]2)c1,?,5.8µM*,-7%,1µM*,2.2µM*,-2%
c1ccc2[nH]c(CSc3ncnc4c3oc3ccccc34)nc2c1,-4%,?,6%,4.6µM*,-10%,?
CCc1ccc2nc(SCC(=O)N(CC)CC)c(C#N)cc2c1,-2%,i,1%,13µM*,-1%,?
CCOC(=O)N1CCC(n2c(SCC(=O)NCCC3=CCCCC3)nc3ccccc3c2=O)CC1,?,?,?,8.2µM*,?,26µM*
COc1ccc(C(C(=O)NC2CCCCC2)N(C(=O)CCl)c2ccc(Cl)cc2)cc1 (stereo not given),1.5µM*,5.8µM*,?,?,2.3µM*,?
CC(=O)Nc1ccc(CC(=O)NCCC(c2ccccc2)c2ccccc2)cc1,33µM*,i,21µM*,i,26µM*,?
COc1ccc(OC)c(NC(=O)C2(C)CCN2Cc2cccc(OC)c2F)c1 (stereo not given),-46%,i,nt,i,?,nt
Cc1ccc(C)c(S(=O)(=O)N2CCCC2CNC(=O)C(=O)NCc2ccccc2C)c1 (stereo not given),-16%,i,3.7µM*,i,-21%,-7%
O=C(C1CC1)N1CCc2cc(Br)cc(S(=O)(=O)Nc3ccc(C(F)(F)F)cc3)c21,nt,i,nt,i,nt,nt
Cc1cccc(C)c1Nc1c(-c2ccc(N3CCOCC3)cc2)nc2cnccn12,-14%,i,?,i,-8%,23µM*
CNc1oc(/C=C/c2ccccc2)nc1C#N,8%,i,?,i,7%,21µM*
C=CCN(CC=C)Cc1c(O)ccc2c(=O)c(-c3ccccc3)coc12,?,i,?,i,?,21µM*
O=C(NCC(c1cccs1)N1CCOCC1)c1ccccc1NS(=O)(=O)c1ccc(Cl)c([N+](=O)[O-])c1 (stereo not given),-2%,i,-4%,?,-11%,15µM*
CC(=O)N1N=C(c2ccc(C)cc2)OC1c1ccc(Br)cc1 (stereo not given),-10%,i,-2%,i,-12%,?
O=C(c1ccc(Cl)cc1)N1CCN(c2ccc(F)cc2)CC1,13%,i,-7%,16µM*,-2%,5%
CCSC1=N/C(=C\c2ccccc2)C(=O)N1,10%,i,1%,i,6%,7%
Cc1ccc(C(C)C)c(OCCNC(=S)Nc2cccc3ccccc23)c1,7.9µM*,?,5.6µM*,i,5.6µM*,?
SMILES,HT1080 IDH1KD tx,KB-3-1 cytotox,SW480 rereplic,KB-V1 cytotox,HT1080NT lethal,MCF10A rereplic
Cc1ccc(NC(=O)Cn2c(=O)n(CCCCC(=O)NCc3ccc4c(c3)OCO4)c(=O)c3ccccc32)cc1,nt,i,nt,i,nt,nt
CCOC(CCn1c(SCc2cccc([N+](=O)[O-])c2)nc2ccccc2c1=O)OCC,-28%,i,6%,i,?,15%
COc1ccc(Nc2nc(-c3c(C)nc4ncccn34)cs2)cc1,0.0073µM*,i,?,i,0.013µM*,86%
Cc1ccc(S(=O)(=O)N2CCN(C(=O)CN3CCN(c4ccc(O)cc4)CC3)CC2)cc1,-1%,i,-1%,i,2%,-7%
COc1ccc(NC(=O)C(NC(=O)Cc2cccs2)c2ccc(C)cc2)cc1 (stereo not given),7%,i,-2%,i,1%,?
Cc1ccc(-n2ncc(C(=O)NCc3ccco3)c2C2CCN(C(=O)OC(C)(C)C)CC2)c(C)c1,nt,i,nt,i,nt,nt
CCCCCCCn1c(=O)c(C(=O)OC)c(N)c2ccccc21,?,i,0%,15µM*,?,0%
COc1ccc(-c2oc3ccc(-c4ccc(OC)nc4)cc3c2-c2ccc(OC)cc2)cc1,3%,i,?,i,6%,6.5µM*
Cc1cccc2cc3c(NC(=O)c4ccccn4)nn(C)c3nc12,?,i,?,i,?,8.2µM*
OC(COc1c(F)cc(Br)cc1F)CN1CCN(c2ccc(F)cc2)CC1 (stereo not given),-3%[9.24 µM],?,-3%,16µM*,-21%,17%
Cc1ccc(CC2(OCCN(C)C)CCC(C(C)(C)C)CC2)cc1 (stereo not given),-2%,?,24%,18µM*,-6%,?
O=C(Nc1ccccc1)c1ccc(-c2ccc(Br)cc2)o1,1%,i,?,i,11%,21µM*
CCc1noc(C)c1C(=O)OCC(=O)N1CCc2ccccc21,-3%,i,-1%,i,-5%,0%
CC(C)(C)OC(=O)N1CC=C2C(C#N)=C(N)C(C#N)(C#N)C(c3cccs3)C2C1 (stereo not given),-24%,i,7%,9.2µM*,-28%,?
O=C(NC1CCCC1)c1ccc(CSc2nc3ccncc3n2Cc2cccc(F)c2)cc1,nt,i,nt,i,nt,nt
CCOc1ccc2nc(NC(=O)c3cnccn3)sc2c1,8%,i,1%,i,15%,-5%
COC(=O)c1ccc2c(=O)n(-c3ccccc3F)c(=S)[nH]c2c1,-1%,?,-2%,18µM*,0%,5%

# Screening results as filed in PubChem BioAssay.
